From ChEMBL document CHEMBL3988442, “University of Dundee, Small-Polar-MMV Screening Library” (2021)
About 13,000 (27%) of roughly 48,000 compounds showed an effect of 50% or more. This is one part of the list.

Tested on: Wolbachia pipientis
Experiment: Anti-Wolbachia Cell-Based Screen
Format: functional
Parameters: scale not given: in the data most compounds retested in dose-response had high values
Conditions: 5 µM

SMILES | Percent Effect
CC(c1cccc(O)c1)N(C)S(=O)(=O)c1cccnc1 (stereo not drawn) | -4.431%
COC(=O)C1CCN(c2cncc(-n3nc(C)cc3C)n2)CC1 | -8.177%
CCN(C)C[C@@H]1CN(C(=O)c2cc(C(F)(F)F)n[nH]2)C[C@@H]1CO | 95.2%
CCOc1ccccc1C(CC(=O)Nc1ccccc1)NC(C)=O (stereo not drawn) | -7%
Cc1ccccc1C(C)NC(=O)CN1CCN(Cc2ccc(Cl)s2)CC1 (stereo not drawn) | -0.8834%
Cc1cccc2c1nc1n2[C@@H](CNC(=O)NC(C)C)COC1 | -19.06%
Cc1ccc(CN2CCC(c3nnc(CN4CCCCC4)n3C)CC2)o1 | -6.981%
CCS(=O)(=O)CC(=O)N1CCCC1c1noc(C2CC2)n1 (stereo not drawn) | -5.674%
O=C(NCC(Cc1cccc(F)c1)N1CCCC1=O)c1cnccn1 (stereo not drawn) | -11.28%
O=C(NCCN1CCOCC1)c1ccc(-c2ccc(F)cc2)nc1O | -1.382%
Cc1nc2nc(C)c3c(=O)n(-c4ccn[nH]4)ccc3n2n1 | 1.096%
Cc1nsc(N2CCN(C(=O)Nc3cccc(C#N)c3)CC2)n1 | -11.67%
Cc1nccc(C2CCCN(S(=O)(=O)N3CCOCC3)C2)n1 (stereo not drawn) | 96.21%
CC(C)Cc1noc(CN2CCCC(CNS(N)(=O)=O)C2)n1 (stereo not drawn) | 6.336%
COc1ccc(F)cc1CN1CCCC1Cn1nc(C)nc1C (stereo not drawn) | 149.5%
COc1ccc(C(=O)Nc2ccccc2C(C)C)c(OC)n1 | 169%
Cc1nnc(NCC2(c3ccccc3)CCC2)c(C#N)c1C | 7.557%
CCN(Cc1ccncc1)C(=O)c1cn(CC2CCCNC2)nn1 (stereo not drawn) | -3.068%
COCCn1ccc(NCc2cc3cc(F)ccc3o2)n1 | 97.47%
CO[C@H]1C[C@@H](O)C12CCN(CCCOc1ccc(C(N)=O)cc1)CC2 | 113.2%
CCS(=O)(=O)CCNC1CCN(c2nc3ccc(Cl)cc3s2)CC1 | -46.95%
O=C(CCNc1ncccn1)NCc1cccc(OC(F)F)c1 | -10.33%
Cc1noc(NCc2cc(F)ccc2F)n1 | 5.671%
Cn1c(CO)nnc1SCc1c(F)cccc1Br | 6.099%
Cc1cc(CN(C)C(=O)c2cc3c([nH]c2=O)CCCC3=O)no1 | -8.225%

SMILES | Percent Effect
N#CCCn1nc(C(F)(F)F)c2c1CCCC2 | 118.8%
Cc1noc([C@]23COC[C@H]2CN(C(=O)CN(C)C)C3)n1.O=C(O)C(F)(F)F | 111.8%
O=C(CC1CCN(CCN2CCCCC2)CC1)N1CCOCC1 | -17.01%
Cc1nc(CN2CCCC(CCc3cccc(C(F)(F)F)c3)C2)co1 (stereo not drawn) | -5.657%
c1ccc(-c2nc(SCc3nnc(C4CC4)o3)n[nH]2)nc1 | -8.457%
Cc1ccc2nc(NCCCN3CCCCCC3=O)n(C)c(=O)c2c1 | 5.904%
COC1CCCN(C(=O)NCC(F)F)C1 (stereo not drawn) | -0.267%
COc1ccc(CCN2CCCC(CN(C)Cc3ccc(C)o3)C2)cc1 (stereo not drawn) | -2.586%
CN(C(=O)CN1CCC(c2cc3ccccc3[nH]2)CC1)C(C)(C)C#N | -0.1259%
CN(Cc1ccc(OC(F)F)cc1)C(=O)CS(=O)(=O)c1ccc(Cl)cc1 | -2.734%
CC(C)[C@H](CO)Nc1nccc(-c2c[nH]nc2-c2ccncc2)n1 | 88.77%
N#Cc1ccc(F)c(CN(CC(=O)N2CCCC2)CC2CCCO2)c1 (stereo not drawn) | -8.762%
c1ccc(-c2cccc(-c3ccn(CCN4CCCCC4)n3)c2)nc1 | 2.819%
Cc1cnn(CC2CCCN2C(=O)c2cccnc2-n2cncn2)c1 (stereo not drawn) | 106.4%
Cc1ccc(-c2cc(N)c(=O)n(CC(=O)NCC3CC3)n2)s1 | -0.7868%
COCC(=O)NCc1cc(=O)n2c(n1)CN(CC1CC1)CCC2.O=C(O)C(F)(F)F | 83.83%
CN(C)C(C(=O)N1CC(c2ccccn2)C1)c1cccc(F)c1 (stereo not drawn) | 0.3934%
CS(=O)(=O)CCC(=O)Nc1cc(Cl)c(Cl)cn1 | -8.334%
Cc1cnn(CC2CCCCN2C(=O)c2cccc3c2OCO3)c1 (stereo not drawn) | -2.775%
COCCN(Cc1nc2c(cnn2C)c(=O)[nH]1)C(C)c1ccccc1 (stereo not drawn) | 98.63%
Cl.c1cnc2c(c1)cc([C@H]1CCCO1)n2CCN1CCOCC1 | -5.726%
Cc1cnn(CC2CCCCN2Cc2nc(N)c3ccccc3n2)c1 (stereo not drawn) | -1.986%
COc1ccc(COCC(O)CNC(=O)c2cnc(C)cn2)cc1 (stereo not drawn) | 4.456%
Cc1cscc1C(=O)Nc1cc(CSCCO)ccn1 | -31.68%
Cc1ccc(C(C)(C)CNC(=O)NC(C)Cn2cncn2)cc1 (stereo not drawn) | 14.21%

SMILES | Percent Effect
Cc1cc(C(=O)NCCN2CCCCC2)nn1C(C)(C)C | 88.73%
CC(C)OCc1nn(C)c2c1CCN(CC1CC1)C2.O=C(O)C(F)(F)F | 103.7%
COCCN(CCc1ccccc1)Cc1nc2c(cnn2C)c(=O)[nH]1 | 10.98%
Cc1ccccc1CC1(CO)CCCN(c2ncncc2C(C)C)C1 (stereo not drawn) | 2.064%
Fc1ccc(-c2n[nH]cc2-c2ccnc(NCCN3CCCC3)n2)cc1 | 7.952%
COCC(=O)NS(=O)(=O)c1ccc(F)c(F)c1 | -13.69%
Cc1cnc(N2C[C@@H]3[C@@H](C(=O)NC(C)C)CCS(=O)(=O)[C@@H]3C2)nc1 | -24.89%
Cc1ccccc1N1CCCN(C(=O)CCCS(N)(=O)=O)CC1 | -5.383%
COc1ccccc1OCc1cc(C(=O)N2CCC(NC(C)=O)C2)n[nH]1 (stereo not drawn) | -14.62%
Cc1ccncc1C(=O)N1CC[C@@]2(O)CCN(C3CCCCC3)C[C@H]2C1 | -0.1912%
COc1cccc(CN2CCC3(COCc4cnc(N(C)C)nc43)C2)c1.O=C(O)C(F)(F)F (stereo not drawn) | -4.622%
CCN1CCO[C@@H]2CN(C(=O)c3ccc4[nH]ccc4c3)CC[C@@H]2C1.O=C(O)C(F)(F)F | -16%
COCCS(=O)(=O)N1CCN(c2cccc(O)c2)CC1 | 9.959%
CCOc1ccc(CC(CNC(=O)c2ccc(C)s2)C(N)=O)cc1 (stereo not drawn) | -16.33%
Cc1ccc(F)cc1S(=O)(=O)NCc1[nH]ncc1Br | -6.756%
CCCOCC1CCN(C(=O)Cn2cccc(C(F)(F)F)c2=O)C1 (stereo not drawn) | -13.09%
Cn1cccc1C(=O)N1CCCCC1c1[nH]ncc1S(C)(=O)=O (stereo not drawn) | 102.3%
COc1ccccc1-c1cc(NC(=O)CC2CCS(=O)(=O)C2)[nH]n1 (stereo not drawn) | 2.425%
CCc1nc(C)c(C2CC(=O)Nc3c2c(C(C)(C)C)nn3C)[nH]1 (stereo not drawn) | -1.206%
O=C1Nc2ccccc2C1C1CCN(C(=O)C2CC2)CC1 (stereo not drawn) | -3.481%
CCCOCCN1CCc2[nH]c(-c3ccc(OC)cc3)nc2C1 | 0.5641%
CCNC(=O)c1nc2c(s1)CCCN2S(C)(=O)=O | -29.83%
Cc1ccccc1-n1cc(-c2ccnc(N[C@H](CO)C(C)C)n2)cn1 | -13.53%
CN(C)c1ncnc2c1CCN(Cc1nccs1)CC2.O=C(O)C(F)(F)F | 13.78%
COCC1CN(Cc2ccc3c(c2)OCO3)Cc2ncn(C)c21.O=C(O)C(F)(F)F.O=C(O)C(F)(F)F (stereo not drawn) | 103.2%

SMILES | Percent Effect
CCN1CCCC1CN(Cc1ccoc1)CC1CCN(CCOC)CC1 (stereo not drawn) | 3.887%
CCC(=O)Nc1ccc2c(c1)C1(CCOCC1)CN2CCOC.O=C(O)C(F)(F)F | 101.5%
CN(C)C(=O)C1CCC2(CCN(Cc3cnn(C)c3)CC2)C1.O=C(O)C(F)(F)F (stereo not drawn) | -4.25%
CN(C)Cc1ccc(C(N)=O)cc1NC(=O)c1cccc(C#N)c1 | -8.387%
O=C(NCc1cccs1)NCC1(O)CCc2ccccc2C1 (stereo not drawn) | -8.141%
Cc1ccc(-c2cc(C(=O)NCC3CCOC3)n[nH]2)s1 (stereo not drawn) | -13.79%
CCn1cc(S(=O)(=O)N2CCC3(CCCN(CC4CCC4)C3=O)C2)cn1 (stereo not drawn) | -1.219%
CC(C)CCn1cc(C(C(=O)O)N2CCC(c3ccncc3)CC2)cn1 (stereo not drawn) | 105.9%
CC(C)(C)OC(=O)NCCC(=O)N(CCC#N)Cc1ccco1 | 11.1%
Cc1nc(N(C)C)nc(-c2cccc(-c3ccn(CCCF)n3)c2)c1C | 99.28%
c1csc(N2CCCN(c3ncnc4sccc34)CC2)n1 | 165.2%
Cc1nc(N)ncc1C(=O)N1CCCC(CCc2ccc(F)c(F)c2)C1 (stereo not drawn) | 95.78%
CN1C(=O)CC(C(=O)O)C12CCN(Cc1ccc(F)cc1Cl)CC2 (stereo not drawn) | 0.7528%
Cc1nc(CN2CCc3nc(NC(C)C)nc(C)c3C2)cs1 | 12.48%
Cc1cc(C2CCCN2C(=O)CN(C)Cc2ccccc2)no1 (stereo not drawn) | -3.366%
Cc1ncnc2c1CCN(c1cc(C(F)(F)F)ncn1)CC2 | -23.9%
CCOCc1ncn2c1CN(C(=O)Nc1ccc(CC)cc1)CC2 | 108%
Cc1ccc(CNC(c2cccc(F)c2)c2nccn2C)o1.Cl (stereo not drawn) | -1.716%
CC[C@H]1N(Cc2ccc(OC)cc2)CCC[C@]12CCC(=O)N2C | 102.5%
COCCn1cnc2ccc(NC(=O)c3ccccn3)cc2c1=O | 106.6%
CC(C)CC(=O)N1CCC2(CC1)NC(=O)[C@H]1CN(C(=O)N(C)C)C[C@H]12 | -16.51%
Cc1csc([C@H]2C[C@@H]3CCN(C(=O)c4cnccn4)C[C@H]3O2)n1 | 7.08%
O=C(Nc1cn[nH]c1)N(CCO)C1CCc2ccccc21 (stereo not drawn) | 3.342%
